From PubChem BioAssay
Only some compounds are listed: those with a hit (about 3.5% of all), similar ones and a draw of the others.
TbPYK inhibitor = qHTS of Trypanosoma Brucei Inhibitors; 0.12% of 410,000 active; Potency, µM (titrated, usually from 76.8 µM), without a hit: at the top dose activity, negative = inhibition, usual class: inhibitors; TbPYK enzyme, Kinase-Glo Plus ATP luminescence, 45 min; pyruvate kinase (Trypanosoma brucei), Q57TT1; further: potency means the concentration at half of the fitted maximal effect; on the % scale 0 is the no-effect control and ±100 the full control effect; nearly all actives have a fitted effect of over 50% in size
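Glycolytic pyruvate kinase of T. brucei was incubated with substrate, test compound and 130 uM ADP for 45 minutes at room temperature. Luminescent Kinase-Glo Plus signal was measured after 10 minutes.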
NS1 inh = qHTS Assay for Inhibitors of Influenza NS1 Protein Function. Potency, µM (highest dose often 46.1 µM), for the others: top-dose activity, positive = more growth. 0.4% of 270,000 active. AID 2326, 2010; calls by dose curve; further: potency means the concentration at half of the fitted maximal effect; actives are rising curves; nearly all actives have a fitted effect of over 50% in size
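In this qHTS, NS1 from influenza A is expressed in budding yeast, where it slows growth. Cells are switched from glucose to 2% galactose medium (pH 6.0, -URA), treated with compound, and growth recovery is read at OD600.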
RE007 growth inh = qHTS Assay for Inhibitors of the HIV-1 protein Vpr; S. pombe RE007 Vpr strain, BacTiter-Glo ATP luminescence, 24 h; Potency, µM (highest dose often 92.2 µM), without a hit: at the highest dose activity change, negative = less growth, hits mostly inhibitors; 0.21% of 360,000 active; AID 651644, 2012; active means well fitted falling curve with a large enough effect; inconclusive means small, poorly fitted or top-dose-only effect; inactive means no such curve, though single readings can be large or run the other way; further: potency means the concentration at half of the fitted maximal effect; on the % scale 0 is the no-effect control and ±100 the full control effect; nearly all actives have a fitted effect of over 50% in size
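Fission yeast strain RE007, carrying one chromosomally integrated HIV-1 vpr copy, was seeded at OD 0.01 in PMG+AL medium with 23 nL pinned compound. After 24 h at 30 °C and 99% humidity, viability was read by BacTiter-Glo luminescence.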
Sm TGR block = qHTS Assay for the Inhibitors of Schistosoma Mansoni Peroxiredoxins. Schistosoma mansoni thioredoxin glutathione reductase (TGR), Q962Y6. purified TGR, DTNB reduction, TNB absorbance 405 nm. Potency, µM (titrated, usually from 114 µM), for inactives: at the top dose activity change, negative = inhibition, actives largely listed as inhibitors. AID 485364, 2010. 3% of 360,000 active; further: potency means the concentration at half of the fitted maximal effect; on the % scale 0 is the no-effect control and ±100 the full control effect; nearly all actives have a fitted effect of over 60% in size
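TGR 20 nM + NADPH 100 uM (dispensed conc.), cpd preinc 15 min RT; start with NADPH (500 uM addition) then DTNB (15 mM addition). Kinetic TNB absorbance, 405 nm filter. Four-parameter Hill fit across titration.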
LmPK inh = qHTS Assay for Inhibitors of Leishmania Mexicana Pyruvate Kinase (LmPK) | purified LmPK, Kinase-Glo ATP luminescence, 1 h | AID 1721, 2009 | Q27686 | Potency, µM (top dose mostly 57.5 µM), for inactives: at the highest dose activity change, negative = inhibition, hits mostly inhibitors | 0.37% of 290,000 active; further: potency means the concentration at half of the fitted maximal effect; on the % scale 0 is the no-effect control and ±100 the full control effect
Target sequence (Q27686 whole entry, looked up): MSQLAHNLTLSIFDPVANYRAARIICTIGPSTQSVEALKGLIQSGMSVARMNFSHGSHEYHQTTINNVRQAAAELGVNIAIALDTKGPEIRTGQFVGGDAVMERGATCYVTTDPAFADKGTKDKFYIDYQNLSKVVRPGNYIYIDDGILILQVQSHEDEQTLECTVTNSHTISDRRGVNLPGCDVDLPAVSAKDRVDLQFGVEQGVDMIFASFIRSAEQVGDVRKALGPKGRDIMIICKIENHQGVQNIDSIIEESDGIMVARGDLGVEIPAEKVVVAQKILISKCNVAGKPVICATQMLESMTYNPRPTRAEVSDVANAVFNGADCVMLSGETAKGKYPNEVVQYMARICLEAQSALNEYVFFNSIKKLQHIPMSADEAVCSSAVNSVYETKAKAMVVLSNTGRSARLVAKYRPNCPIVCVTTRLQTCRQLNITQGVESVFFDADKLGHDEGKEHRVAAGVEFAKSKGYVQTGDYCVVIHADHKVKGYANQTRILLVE
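ATP generated from ADP (0.1 mM) and PEP (0.5 mM) by 0.1 nM LmPK over 1 h at room temperature (pH 7.2 imidazole buffer) was detected by coupled luciferase luminescence. Values were normalized to uninhibited and no-enzyme wells.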
Giardia FBPA inh = qHTS Assay for Inhibitors of Fructose-1,6-bisphosphate Aldolase from Giardia Lamblia. A8B2U2. purified Giardia FBPA. Potency, µM (titrated, usually from 59.6 µM), for the others: at the top dose activity, negative = inhibition, most hits filed as inhibitors. 0.71% of 290,000 active. AID 2451, 2010; further: potency means the concentration at half of the fitted maximal effect; on the % scale 0 is the no-effect control and ±100 the full control effect; nearly all actives have a fitted effect of over 55% in size
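Giardia FBPA (40 nM reagent) was preincubated 10 min at RT with compound (up to 57.5 uM final), then substrate plus GAPDH/TPI/NAD/arsenate coupling system with diaphorase/resazurin was added; resorufin fluorescence (525/598 nm) was read after 20 min.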
Flu NS1 inh = Assay for Inhibitors of Influenza NS1 Protein Function: Hit Validation; shares compounds with NS1 inh; influenza NS1 function cell assay, 15-point titration; activity change, negative = inhibition, % at 32.9 µM; 1,400 tested, under 10 active; AID 492980, 2010; calls by dose curve; further: 0% is about no effect
* = called active by the depositor; ? = inconclusive; nt = not tested or not shown. Unless noted, the call rests on the fitted dose curve; in most records, active means well fitted curve in the direction sought with a large enough effect; inconclusive means small, poorly fitted or top-dose-only effect, or another doubt; inactive means no such curve, though single readings can be large; an effect the other way counts as inactive or inconclusive.

SMILES	TbPYK inhibitor	NS1 inh	RE007 growth inh	Sm TGR block	LmPK inh	Giardia FBPA inh	Flu NS1 inh
COCCOC(=O)C1=C(C)N=C2SCCC(=O)N2C1c1ccc(OCc2ccccc2)c(OC)c1 (stereo not drawn)	2%	nt	nt	-7%	nt	nt	nt
CC1(C)Cc2c(sc3ncnc(NNC(=S)NCc4ccccc4)c23)CO1	0%	11µM*	2%	3%	4%	11%	-8
O=C1NN(c2ccc(Br)cc2)C(=O)/C1=C\c1ccc(O)cc1O	1%	4µM*	37%	-10%	-3%	-11%	-14
CCOC(=O)C1=C(c2ccccc2)N=c2s/c(=C\c3cc(OC)c(OC)c(OC)c3)c(=O)n2C1c1cccs1 (stereo not drawn)	3%	22µM*	1%	12%	2%	-7%	14
Cc1c(O)nc(SC2CC(=O)N(c3ccccc3)C2=O)[nH]c1=O (stereo not drawn)	2%	1%	-13%	?	5%	?	nt
O=C1ON=C(c2ccccc2)/C1=C/c1ccccc1	?	12%	18%	?	-3%	-15%	nt
O=C1Nc2cc(S(=O)(=O)N3CCCC3)ccc2N2CCCC12 (stereo not drawn)	-11%	13µM*	-8%	13µM*	1%	1%	33
COc1cc(C=O)ccc1Oc1nnnn1-c1ccc(C(N)=O)cc1	-6%	6%	-5%	0%	-2%	1%	nt
Cc1oc(-c2cccc(Cl)c2)nc1Cn1c(SCc2ccccc2F)nc2ccncc21	0%	nt	nt	-4%	nt	nt	nt
O=C(CN(c1ccccc1)S(=O)(=O)c1ccccc1[N+](=O)[O-])NN=C1CCCCCCC1	2%	1.3µM*	-13%	7%	6%	-1%	?
O=C(CSc1nnc(-c2ccccc2)n1C1CCCCC1)Nc1ccc(S(=O)(=O)Nc2ccccn2)cc1	-7%	?	2%	-2%	0%	2%	-9
Cn1cnnc1SCC(=O)Nc1ccccc1Sc1ccccc1	-15%	0.89µM*	-9%	-4%	5%	-4%	-1
CCCc1cc(=O)[nH]c(SCC(=O)CSc2nc(CCC)cc(=O)[nH]2)n1	-7%	8.9µM*	1%	-29%	2%	?	30
S=c1[nH]c2ccccc2n2c(=S)[nH]nc12	-27%	7%	18%	21%	-16%	?	nt
COC(=O)C1=C(C)OC(N)=C(C#N)C1c1c(C)nn(C)c1C (stereo not drawn)	-5%	2.2µM*	-3%	?	7%	-18%	10
COc1ccccc1N1CCN(C(=O)CCNC(=O)Cn2ccc3ccccc3c2=O)CC1	5%	-6%	2%	2%	9%	-5%	nt
Cc1ccc(C(C)C)c(OCc2ccc(C(=O)N/N=C/c3ccc(O)c(O)c3)cc2)c1	2%	13µM*	1%	2%	-5%	?	14
c1ccc(Cn2nnnc2C(c2ccccc2)N2CCN(c3nc4ccccc4s3)CC2)cc1 (stereo not drawn)	2%	10µM*	13%	0%	2%	2%	-14
Cc1ccc(CNC(=O)c2ccc3c(c2)N(Cc2ccccc2Cl)C(=O)CS3)cc1	-3%	nt	nt	6%	nt	nt	nt
CCOc1ccc2cc(C3CC(c4ccco4)=NN3S(=O)(=O)c3ccccc3)c(Cl)nc2c1 (stereo not drawn)	3%	?	12%	-3%	0%	-7%	nt
COc1ccccc1N1CCN(CC(=O)c2c[nH]c3ccccc23)CC1	-2%	1%	12%	-19%	11%	0%	nt
CCc1ccc(Nc2nnc(SCC(=O)Nc3cccc(S(=O)(=O)NC4=NCCCCC4)c3)s2)cc1	-15%	11µM*	nt	1%	2%	-1%	12
Cc1ccc2nc(N3CCN(C)CC3)c(C#N)cc2c1	-16%	6.3µM*	5%	2%	0%	-5%	0
O=C(O)CSc1nnc(-c2cc3ccccc3o2)n1-c1ccccc1	-8%	?	11%	0%	-7%	25%	3
COc1ccc(NC(=O)CC(=O)Nc2ccc(OC)cc2OC)c(OC)c1	0%	?	1%	-4%	2%	-2%	2
SMILES	TbPYK inhibitor	NS1 inh	RE007 growth inh	Sm TGR block	LmPK inh	Giardia FBPA inh	Flu NS1 inh
COc1ccc(-c2cccc(NS(=O)(=O)c3ccc(NC(C)=O)cc3)c2)nn1	-1%	nt	nt	-6%	nt	nt	nt
CCOc1ccc(C2=Nc3ccc(Br)cc3C(c3ccc(N4CCOCC4)cc3)=NN2)cc1	1%	?	11%	-9%	-1%	-6%	-7
COCC(C)n1c(C)cc(C(=O)CSc2nc(C)c(C)c(C)n2)c1C (stereo not drawn)	-23%	?	0%	-3%	2%	1%	-5
Cc1ccc(/C=N/n2c(-c3ccco3)n[nH]c2=S)cc1	?	1%	-14%	4%	-2%	4%	nt
Cn1c(SCC(=O)c2ccc3c(c2)Cc2ccccc2-3)nnc1-c1cccc(N)c1	-18%	?	-19%	1%	-3%	33%	34
O=C(NCCc1ccccc1)C(=O)NCC(c1cccnc1)N1CCN(c2ccccc2F)CC1 (stereo not drawn)	6%	nt	nt	-5%	nt	nt	nt
Cc1ccc(-c2cc(C(=O)Nc3sc4c(c3C(=O)NCc3ccco3)CCC4)[nH]n2)c(O)c1	3%	?	10%	4%	4%	-2%	3
Cc1ccc(-n2nc3c(c2NC(=O)c2ccco2)CS(=O)(=O)C3)cc1	10%	-5%	5%	?	4%	-8%	nt
CCc1ccc2occ(CC(=O)Nc3ccccc3C(F)(F)F)c2c1	-9%	nt	nt	0%	nt	nt	nt
Cc1ccc(CCC(=O)NCc2ccccc2)o1	-5%	5µM*	-3%	35µM*	0%	-2%	1
Cc1ccc(-c2cc(C(=O)Nc3ccc(S(=O)(=O)Nc4nc(C)cc(C)n4)cc3)c3ccccc3n2)cc1	4%	14µM*	10%	-5%	-2%	3%	13
CCC(CC)C(=O)Nc1ccc2nc(SCC(=O)N3CCOCC3)sc2c1	0%	nt	nt	0%	nt	nt	nt
CC(=O)n1cc(CO)c2ccccc21	6%	-5%	-17%	-14%	-3%	14%	nt
